Reference: the supplement of paper PMC6992640

Test system: HCI03 (cells of an ER-positive luminal breast cancer xenograft)
Experiment: cell viability (% of vehicle); higher = less cytotoxic
Details: 10 µM; 72 h
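Also: PDX cells carrying CMV promoter-driven luciferase, viability read as total photon flux per second by IVIS imaging following D-luciferin, vehicle control 0.1% DMSO.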

SMILES	cell viability
O=C1NC(=O)[C@@H](c2c[nH]c3ccccc23)[C@H]1c1cn2c3c(cccc13)CCC2 [Tivantinib (ARQ 197)]	81
CCC1(O)CC2CN(CCc3c([nH]c4ccccc34)C(C(=O)OC)(c3cc4c(cc3OC)N(C)C3C(O)(C(=O)OC)C(OC(C)=O)C5(CC)C=CCN6CCC43C65)C2)C1 (centres undefined) [vinblastine]	91.1
Nc1ccn(C2CCC(CO)O2)c(=O)n1 (centres undefined) [Zalcitabine]	124
CCc1nc(N)nc(N)c1-c1ccc(Cl)cc1 [Pyrimethamine]	129
C=C[C@]1(C)C[C@@H](OC(=O)CSC2C[C@H]3CC[C@@H](C2)N3C)[C@]2(C)[C@H](C)CC[C@]3(CCC(=O)[C@H]32)[C@@H](C)[C@@H]1O (some centres undefined) [Retapamulin]	113
Nc1ccc(S(N)(=O)=O)cc1 [Sulfanilamide]	127
CN(C)CCC(c1ccc(Br)cc1)c1ccccn1.O=C(O)C=CC(=O)O (centres undefined) [Brompheniramine hydrogen maleate]	117
O=C1CCC(N2C(=O)c3ccccc3C2=O)C(=O)N1 (centres undefined) [Thalidomide]	129
Cc1cccc(-c2nn3c(c2-c2ccnc4ccc(C(N)=O)cc24)CCC3)n1	90.1
O=C(CS(=O)Cc1ccco1)NCC=CCOc1cc(CN2CCCCC2)ccn1 (centres undefined) [Lafutidine]	136
c1ccc(-c2ccc(C(c3ccccc3)n3ccnc3)cc2)cc1 (centres undefined) [Bifonazole]	108
Nc1nccs1 [Aminothiazole]	105
NC(=O)N1c2ccccc2C=Cc2ccccc21 [Carbamazepine]	103
CN(CC=CC#CC(C)(C)C)Cc1cccc2ccccc12 [Terbinafine]	114
CCCN1CCCCC1C(=O)Nc1c(C)cccc1C.Cl.O (centres undefined) [Ropivacaine hydrochloride monohydrate]	116
NCCCCC(NC(CCc1ccccc1)C(=O)O)C(=O)N1CCCC1C(=O)O.O.O (centres undefined) [Lisinopril dihydrate]	137
Cn1c(=O)cc(N2CCCC(N)C2)n(Cc2cc(F)ccc2C#N)c1=O (centres undefined) [Trelagliptin]	116
Nc1ccn(C2CSC(CO)O2)c(=O)n1 (centres undefined) [Lamivudine]	130
Clc1ccc(C(Cn2ccnc2)OCc2csc3c(Cl)cccc23)c(Cl)c1.O=[N+]([O-])O (centres undefined) [Sertaconazole nitrate]	85.1
O=C(O)c1cc(-c2ccccc2)nc2ccccc12 [Cinchophen]	125

SMILES	cell viability
CN1CCCC(n2nc(Cc3ccc(Cl)cc3)c3ccccc3c2=O)CC1.Cl (centres undefined) [Azelastine HCl]	106
Cc1cc(=O)[nH]c(=S)[nH]1 [Methylthiouracil]	119
CC(COc1ccccc1)N(CCCl)Cc1ccccc1.Cl (centres undefined) [Phenoxybenzamine HCl]	131
Cc1cn(C2CC(O)C(CO)O2)c(=O)[nH]c1=O (centres undefined) [Telbivudine]	128
CCCCCCCCCCCCCCCCO [1-Hexadecanol]	95.9
COC(=O)C1=COC(O)C2C(CO)=CCC12 (centres undefined) [Genipin]	138
CCOC(=O)CC(=O)N1CCSC1COc1ccccc1OC (centres undefined) [Moguisteine]	114
CC(Cc1cc2c(c(C(N)=O)c1)N(CCCO)CC2)NCCOc1ccccc1OCC(F)(F)F (centres undefined) [Silodosin]	99.5
COc1ccc(CN(CCN(C)C)c2ccccn2)cc1.O=C(O)/C=C\C(=O)O [Mepyramine maleate]	133
O=C(O)CCNC(=O)c1ccc(/N=N/c2ccc(O)c(C(=O)O)c2)cc1 [Balsalazide]	120
COC(=O)CCc1ccc(OCC(O)CNC(C)C)cc1.Cl (centres undefined) [Esmolol HCl]	121
Cc1ncc([N+](=O)[O-])n1CCO [Metronidazole]	135
CCCCc1nc(Cl)c(CO)n1Cc1ccc(-c2ccccc2-c2nnn[n-]2)cc1.[K+] [Losartan Potassium (DuP 753)]	124
CC(C)(C)C(=O)C(Oc1ccc(Cl)cc1)n1ccnc1 (centres undefined) [Climbazole]	115
Nc1ccc(C(=O)NCC(=O)[O-])cc1.[Na+] [Sodium 4-amiropparaty Hyalrate]	109
Cl.Clc1ccc2nsnc2c1NC1=NCCN1 [Tizanidine HCl]	125
Cc1nnc(C(=O)NC(C)(C)c2nc(C(=O)NCc3ccc(F)cc3)c(O)c(=O)n2C)o1 [Raltegravir (MK-0518)]	134
Cc1c(F)cc(C(=O)NC2CC2)cc1-c1ccc(C(=O)NCC(C)(C)C)cn1 [Losmapimod]	91.4
CCCC(C(=O)OCCN(CC)CC)(c1ccccc1)c1ccccc1.Cl [SKF 525A (hydrochloride)]	123
